Data on 28 molecules can be found in PubChem BioAssay (EPA / NIEHS).

Results filed as inconclusive are left out. Activity calls are given as the source filed them. Rule for the calls, unless noted: active = hit-call score of the fitted dose curve at least 0.9, where 1 is the maximum; inactive = score below 0.9.

Assay [1] in a line: ATG_TCF_b_cat_CIS: Attagene CIS-FACTORIAL HepG2 Assay for human T-Cell-Factor with beta-catenin (TCF/b-cat) (AID 2282965). The following applies: HepG2 TCF/beta-catenin cis-reporter transcription, actives raise or lower the signal. The method, boiled down: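 Endogenous transcription factor activity is captured through cis-promoter reporter constructs transiently introduced into human HepG2 liver cells. Induced reporter mRNA is measured after 24 h and fitted bidirectionally relative to DMSO.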

Assay [2] in a line: ATG_TAL_CIS: Attagene CIS-FACTORIAL HepG2 Assay for human TAL Basal Promoter (AID 2282966).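 Note: background control endpoint measuring basal TAL promoter reporter mRNA not a specific factor.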 The following applies: HepG2 Attagene cis-factorial TAL promoter reporter; actives raise or lower the signal. The method, boiled down:
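Readout: reporter mRNA, fluorescence by CE. System: HepG2, transient multi-reporter transfection, endogenous TF activity. Exposure: 24 h. Analysis: bidirectional, DMSO-normalized; background control.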

A short description of assay [3]: ATG_TGFb_CIS: Attagene CIS-FACTORIAL HepG2 Assay for human Transforming Growth Factor (TGF) (AID 2282967). The following applies: HepG2 Attagene CIS TGFb reporter, mRNA transcription; actives raise or lower the signal. The method, boiled down: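 HepG2 cells transiently transfected with cis-promoter-driven multiple reporter units measure endogenous TF activity; reporter mRNA quantified at 24 h by RT-PCR, FAM labeling, HpaI digestion and capillary electrophoresis. Bidirectional fit vs DMSO.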

The nature of assay [4]: ATG_VDRE_CIS: Attagene CIS-FACTORIAL HepG2 Assay for human Vitamin D Receptor Element (VDRE) (AID 2282968). To be noted: HepG2 VDRE cis-reporter transcription, actives raise or lower the signal. The method, boiled down:
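Reporter mRNA induction, quantified by capillary electrophoresis of fluorescently labelled RT-PCR products, was read 24 h after dosing HepG2 cells carrying transiently transfected cis-regulated reporter units; gain or loss relative to DMSO.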

Assay [5] concerns the target Estrogen receptor (Homo sapiens) (UniProt P03372). The experiment in a line: ATG_ERa_TRANS: Attagene TRANS-FACTORIAL HepG2 Assay for human Estrogen Receptor alpha (ERa) (AID 2282970; active = hit-call score of the fitted dose curve at least 0.9, where 1 is the maximum). To be noted: HepG2 Attagene TRANS ERa GAL4 reporter, mRNA. A digest of the protocol:
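Transactivation via ERa-Gal4 chimera in HepG2; 24 hour incubation; reporter mRNA detected by fluorescence RT-PCR and capillary electrophoresis.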

Assay [6] addresses Steroid hormone receptor ERR1 (Homo sapiens) (UniProt P11474). The experiment in a line: ATG_ERRa_TRANS: Attagene TRANS-FACTORIAL HepG2 Assay for human Estrogen-Related Receptor alpha (ERRa) (AID 2282971; active = hit-call score of the fitted dose curve at least 0.9, where 1 is the maximum). To be noted: HepG2 Attagene TRANS reporter, ERRa transactivation. The method, boiled down: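 HepG2 cells were transiently transfected with multiple GAL4-UAS reporter units, then dosed with compound for 24 h. Total RNA was reverse-transcribed, reporter cDNA PCR-amplified and fluorescently labelled, and fragments resolved by capillary electrophoresis; induction was compared with DMSO.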

Assay [7] addresses X-box-binding protein 1 (Homo sapiens) (UniProt P17861). Nature of the assay: ATG_Xbp1_CIS: Attagene CIS-FACTORIAL HepG2 Assay for human X-box Binding Protein 1 (XBP1) (AID 2282972). To be noted: HepG2 XBP1 cis-element reporter, Attagene multiplex; actives raise or lower the signal. A digest of the protocol: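 HepG2 cells transiently transfected with cis-regulated multiple reporter transcription units; endogenous transcription factor activity measured 24 hours after chemical dosing. Reporter mRNA quantified by RT-PCR, 6-FAM primer extension, HpaI digestion and capillary electrophoresis; bidirectional fitting versus DMSO.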

A short description of assay [8]: ATG_GAL4_TRANS: Attagene TRANS-FACTORIAL HepG2 Assay for GAL4 (Internal Marker) (AID 2282976; active = hit-call score of the fitted dose curve at least 0.9, where 1 is the maximum). To be noted: HepG2 Attagene TRANS GAL4 internal marker reporter. The method, boiled down:
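Fluorescence from capillary electrophoresis of labelled RT-PCR products quantifies reporter mRNA induction after 24 h dosing of HepG2 cells carrying transfected GAL4-UAS reporter transcription units. Vehicle DMSO serves as baseline.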

Assay [9] can be described thus: ATG_M_19_TRANS: Attagene TRANS-FACTORIAL HepG2 Assay for M19 Transcription Factor (Internal Marker) (AID 2282974; active = hit-call score of the fitted dose curve at least 0.9, where 1 is the maximum). The following applies: HepG2 Attagene TRANS-FACTORIAL M19 internal marker reporter. The method, boiled down:
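24 h chemical exposure of transiently transfected HepG2 (MRTU library). RNA → oligo(dT) RT → PCR → 6-FAM labelling → HpaI cut → CE fluorescence. Positive-direction fit vs DMSO baseline; background internal-marker readout.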

The target in assay [10] is Nuclear receptor subfamily 1 group I member 3 (Homo sapiens) (UniProt Q14994). Nature of the assay: ATG_CAR_TRANS: Attagene TRANS-FACTORIAL HepG2 Assay for human Constitutive Androstane Receptor (CAR) (AID 2282969; active = hit-call score of the fitted dose curve at least 0.9, where 1 is the maximum;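 note: activators raise reporter mRNA above DMSO so AC50 marks induction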). The following applies: HepG2 Attagene TRANS-FACTORIAL CAR reporter. A digest of the protocol: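 Readout is reporter mRNA induction, quantified by fluorescent primer extension and capillary electrophoresis after RT-PCR. Cells were HepG2 transiently carrying chimeric NR-Gal4 constructs with GAL4-UAS reporters, treated for 24 h; activity scored upward from DMSO.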
Chain of Nuclear receptor subfamily 1 group I member 3 (Homo sapiens) (Q14994 whole entry, looked up, the tested form may be a part): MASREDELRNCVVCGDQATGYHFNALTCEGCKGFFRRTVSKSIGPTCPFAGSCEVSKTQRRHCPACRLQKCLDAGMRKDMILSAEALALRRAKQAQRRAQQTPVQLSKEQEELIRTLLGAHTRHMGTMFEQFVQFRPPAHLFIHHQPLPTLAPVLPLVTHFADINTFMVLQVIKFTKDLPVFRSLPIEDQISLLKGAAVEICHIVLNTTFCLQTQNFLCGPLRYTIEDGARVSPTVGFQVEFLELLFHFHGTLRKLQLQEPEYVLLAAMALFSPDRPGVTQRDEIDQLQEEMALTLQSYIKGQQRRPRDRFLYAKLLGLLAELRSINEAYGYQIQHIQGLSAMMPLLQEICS

Chain of Steroid hormone receptor ERR1 (Homo sapiens) (P11474 whole entry, looked up, the tested form may be a part): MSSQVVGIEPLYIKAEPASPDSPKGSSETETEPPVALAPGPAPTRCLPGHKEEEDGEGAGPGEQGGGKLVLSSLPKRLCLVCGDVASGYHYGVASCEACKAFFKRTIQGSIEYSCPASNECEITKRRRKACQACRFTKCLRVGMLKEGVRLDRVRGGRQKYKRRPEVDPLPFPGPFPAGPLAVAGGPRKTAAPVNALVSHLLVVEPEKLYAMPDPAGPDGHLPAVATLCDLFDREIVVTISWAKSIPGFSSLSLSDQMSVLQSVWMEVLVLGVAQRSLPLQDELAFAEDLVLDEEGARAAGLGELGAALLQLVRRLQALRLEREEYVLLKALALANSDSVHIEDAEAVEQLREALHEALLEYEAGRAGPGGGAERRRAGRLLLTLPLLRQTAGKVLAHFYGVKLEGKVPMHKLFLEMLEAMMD
Chain of Estrogen receptor (Homo sapiens) (P03372 whole entry, looked up, the tested form may be a part): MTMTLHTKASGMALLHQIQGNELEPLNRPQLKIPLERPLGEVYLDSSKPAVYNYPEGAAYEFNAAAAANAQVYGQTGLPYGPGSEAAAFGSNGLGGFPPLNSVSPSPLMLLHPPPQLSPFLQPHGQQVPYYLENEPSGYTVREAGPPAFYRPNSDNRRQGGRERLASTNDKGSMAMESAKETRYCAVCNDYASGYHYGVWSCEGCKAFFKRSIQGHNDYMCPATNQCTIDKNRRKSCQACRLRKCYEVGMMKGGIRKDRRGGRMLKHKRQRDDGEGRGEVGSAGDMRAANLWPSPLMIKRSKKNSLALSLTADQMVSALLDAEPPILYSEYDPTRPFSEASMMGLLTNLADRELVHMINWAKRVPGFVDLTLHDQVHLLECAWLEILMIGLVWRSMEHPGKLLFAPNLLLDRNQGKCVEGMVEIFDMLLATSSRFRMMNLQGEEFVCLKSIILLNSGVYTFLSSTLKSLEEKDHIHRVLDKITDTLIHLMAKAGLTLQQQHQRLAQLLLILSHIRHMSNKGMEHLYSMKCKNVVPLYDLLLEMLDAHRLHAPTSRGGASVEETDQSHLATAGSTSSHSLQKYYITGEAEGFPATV
Chain of X-box-binding protein 1 (Homo sapiens) (P17861 whole entry, looked up): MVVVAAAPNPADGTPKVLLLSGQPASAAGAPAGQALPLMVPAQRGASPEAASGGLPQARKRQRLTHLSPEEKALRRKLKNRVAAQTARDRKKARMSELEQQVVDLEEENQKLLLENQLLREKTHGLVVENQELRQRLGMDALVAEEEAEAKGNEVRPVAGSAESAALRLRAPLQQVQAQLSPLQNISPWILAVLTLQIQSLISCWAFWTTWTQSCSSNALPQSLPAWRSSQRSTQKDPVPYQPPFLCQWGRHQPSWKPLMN

On to `OCC(F)(F)C(F)(F)C(F)(F)C(F)(F)C(F)(F)C(F)(F)C(F)(F)C(F)(F)CO`, for which the result in assay [1], in assay [2], in assay [3], in assay [4], in [6] and in assay [7] was inactive. The molecule was called inactive in [8]. In addition, the half-maximal activity concentration (AC50) in assay [5] is 0.178 µM (active).

Consider `O=C1C=CC(=O)N1c1ccccc1`, for which the molecule was classed as inactive in assay [1], in assay [2], in assay [3], in assay [4], in assay [5] and in assay [6]. Further, the molecule was classed as inactive in assay [7], in assay [9] and in [8].

Consider `CCOC(=O)CC(=O)C(F)(F)C(F)(F)F`, for which the result in [1], in assay [2], in assay [3], in [4], in assay [5] and in assay [6] was inactive. Besides, the call in assay [7], in [9] and in [8] was inactive.

As for `C[Si](Cl)(Cl)CCC(F)(F)C(F)(F)C(F)(F)C(F)(F)C(F)(F)C(F)(F)F`, the molecule was called inactive in [1], in assay [2], in assay [3], in [4], in assay [5] and in assay [6]. Further, the molecule was classed as inactive in [7] and in assay [8].

With `O=S(=O)(Cl)C(F)(F)C(F)(F)C(F)(F)C(F)(F)C(F)(F)C(F)(F)C(F)(F)C(F)(F)F`, the call in assay [1], in assay [2], in assay [3], in assay [4], in assay [6] and in assay [7] was inactive. The outcome in assay [9] was inactive. For the same molecule, the AC50 in assay [5] was 20.7 µM (active).

`FC(F)(F)C(F)(F)C(F)(F)C(F)(F)C(F)(F)C(F)(F)CC[Si](Cl)(Cl)Cl`: the outcome in [1], in assay [2], in assay [3], in assay [4], in [5] and in assay [6] was inactive. Also, the molecule was called inactive in assay [7] and in [8].

As to `C=C(C)C(=O)OCC(F)(F)C(F)(F)C(F)(F)C(F)F`, the molecule was called inactive in assay [1], in [2], in assay [3], in [4], in [5] and in [6]. Further, the result in [7], in assay [9] and in assay [8] was inactive.

Turning to `OCC(F)(F)C(F)(F)C(F)(F)CO`, the molecule was called inactive in assay [1], in [2], in assay [3], in [4], in assay [5] and in assay [6]. In addition, the result in [7] and in assay [8] was inactive.

With `Cc1ccc2c(c1)OCC(=O)CO2`, the molecule was called inactive in assay [1], in assay [2], in assay [3], in [4], in assay [5] and in [6]. The molecule was classed as inactive in [7] and in [9].

On to `CNS(=O)(=O)C(F)(F)C(F)(F)C(F)(F)C(F)(F)C(F)(F)C(F)(F)C(F)(F)C(F)(F)F`, for which the molecule was called inactive in [1], in assay [2], in assay [3], in assay [4], in [6] and in assay [7]. Besides, in assay [9], the molecule was called inactive. Moreover, the AC50 in assay [5] was 9.26 µM (active).

`CC1CCCCC1`: the molecule was classed as inactive in [1], in assay [2], in [3], in assay [4], in assay [10] and in [7]. The call in assay [8] was inactive.

Consider `OCC(O)CC(F)(F)C(F)(F)C(F)(F)C(F)(F)C(F)(F)C(F)(F)C(F)(F)C(F)(F)F` (stereo unspecified), for which the outcome in assay [1], in assay [2], in assay [3], in [4], in assay [6] and in [7] was inactive. In addition, the call in assay [9] and in [8] was inactive. Besides, the concentration at half-maximal activity (AC50) in assay [5] is 9.15 µM (active).

`FC(F)(F)C(F)(F)C(F)(F)C(F)(F)C(F)(F)C(F)(F)C(F)(F)CCI`: the result in [1], in assay [2], in assay [3], in [4], in [6] and in assay [7] was inactive. Also, the molecule was called inactive in [9] and in assay [8]. Further, the AC50 in assay [5] was 24.5 µM (active).

For the molecule `O=C1c2ccccc2C(=O)c2c(Cl)cccc21`, the molecule was classed as inactive in [1], in assay [2], in [3], in assay [4], in assay [6] and in [7]. Also, the outcome in assay [9] and in assay [8] was inactive. The AC50 in assay [5] was 2.88 µM (active).

With `O=C(F)C1(F)C(F)(F)C(F)(F)C(F)(F)C(F)(F)C1(F)F`, the molecule was classed as inactive in assay [1], in assay [2], in assay [3], in [4], in assay [5] and in assay [6]. The call in assay [7] and in [9] was inactive.

Take `NC(=O)C(F)(F)C(F)(F)C(F)(F)C(F)(F)C(N)=O`: the result in assay [1], in assay [2], in [3], in assay [4], in assay [5] and in assay [6] was inactive. For the same molecule, the molecule was classed as inactive in [7], in assay [9] and in assay [8].

For `O=C(Cl)C(F)(F)C(F)(F)C(F)(F)C(F)(F)C(F)(F)C(F)(F)F`, the outcome in assay [1], in [2], in [3], in [4], in assay [5] and in assay [6] was inactive. The call in assay [7] and in assay [8] was inactive.

For the molecule `Oc1ccc2c(c1)CCC2`, the call in [1], in [2], in assay [3], in assay [4], in assay [6] and in assay [7] was inactive. Also, the outcome in assay [8] was inactive. Moreover, the concentration at half-maximal activity (AC50) in [5] was 22.6 µM (active).

As for `Cc1ccc(S(=O)(=O)C(I)I)cc1`, the AC50 in [1] is 8.97 µM (active); in [4], 9.01 µM (active); in assay [7] it was 7.84 µM (active). Besides, the outcome in [2], in assay [3] and in [5] was inactive.

Consider `CCN(CCO)S(=O)(=O)C(F)(F)C(F)(F)C(F)(F)C(F)(F)C(F)(F)C(F)(F)C(F)(F)C(F)(F)F`, for which the molecule was classed as inactive in [1], in assay [2], in assay [3], in assay [4] and in [5]. Moreover, the AC50 in assay [7] was 29.8 µM (active).

Turning to `CCN(CC)c1ccc(N=Nc2ccccc2)cc1`, the molecule was classed as inactive in [1], in [2], in [3], in [5], in [7] and in assay [9]. The AC50 in assay [4] was 7.19 µM (active).

For the molecule `CCCCCCCCCCCCCCCCC`, the call in [1], in assay [2], in [3], in [4], in [5] and in assay [7] was inactive.

With `O=C(O)C(F)(F)C(F)(F)C(F)(F)C(F)(F)C(F)(F)C(F)(F)C(F)F`, the result in [1], in [2], in assay [3], in [4], in assay [7] and in assay [8] was inactive. Also, the AC50 in [5] was 41.4 µM (active).

As for `O=C(Cl)C(F)(F)C(F)(F)C(F)(F)C(F)(F)C(F)(F)C(F)(F)C(F)(F)F`, the call in assay [1], in assay [2], in assay [3], in assay [4] and in assay [7] was inactive. Moreover, the half-maximal activity concentration (AC50) in [5] was 53.1 µM (active).

For `C=CCOC(=O)CC(C)C`, the result in [1], in assay [2], in [3], in assay [4], in [5] and in assay [7] was inactive. Besides, the call in [9] and in [8] was inactive.

As for `CCCCCCCCCCCCC[N+](C)(C)Cc1ccccc1`, the molecule was classed as inactive in [1], in assay [2], in [3], in assay [4], in assay [5] and in [7].

`C=CC(=O)OCC(F)(F)C(F)(F)C(F)(F)COC(=O)C=C`: the values for the AC50 in assay [1] and in assay [4] were 19.8 µM (active) and 20.7 µM (active), respectively. In addition, the call in [2], in assay [3], in assay [5] and in assay [7] was inactive.

Regarding `Brc1ccccn1`, the outcome in assay [1], in assay [2], in assay [3], in assay [4], in [5] and in assay [7] was inactive. Also, the outcome in assay [9] and in assay [8] was inactive.
